The subject of experiment [1] is Wnt5a (protein binding on small-molecule microarray). Kind of experiment: small molecules binding Wnt5a protein – biophysical, small-molecule microarray, 635/667 nm fluorescence, primary screen (AID 1142).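 Note: fluorescence read at 667 nm with signal to noise per printed feature.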 Particulars: 635 nm fluorescence, higher = more signal.
A short description of experiment [2]: ATP-based viability of Huh7 replicon cells – cell-based, CellTiter-Glo luminescence, basal, 48 h, cytotoxicity control for HCV replication inhibitor project, primary screen (AID 1143).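 Note: Huh7 hepatoma cells carrying a hepatitis C replication reporter with no stimulus; test concentration not given here.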 The conditions noted are these: higher = more signal, called active from +8 up or from −8 down.
The nature of experiment [3]: Pseudomonas biofilm growth suppression – PAO1 strain, BacTiter-Glo luminescence, LB-PBS, primary screen (AID 1144). Particulars: P. aeruginosa PAO1 biofilm, 12 h, higher = more signal.
Experiment [4] is described as follows: basal CRE-LacZ reporter activity in PC12 – cell-based, unstimulated, primary screen (AID 1145). Particulars: no forskolin, luminescence, 4.5 h, higher = more signal, called active from +8 up or from −8 down.
The nature of experiment [5]: forskolin-driven CRE-LacZ activity in PC12 – cell-based, CRE-LacZ reporter, forskolin-stimulated, primary screen (AID 1146).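 Note: PC12 cells with 6xCRE LacZ reporter stimulated by forskolin 10 µM; beta-galactosidase reporter signal reflecting CREB driven transcription.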 The conditions noted are these: luminescence, 4.5 h, higher = more signal, called active from +8 up or from −8 down.
For experiment [6], the target named is Streptavidin (Streptomyces avidinii) (UniProt P22629). Description: compounds binding control protein streptavidin – biophysical, small-molecule microarray, 635/667 nm fluorescence, artefact control for SMM compound annotation, primary screen (AID 1147).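 Note: signal reflects streptavidin binding to arrayed compounds as a control protein.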 Particulars: higher = more signal.
Sequence of Streptavidin (Streptomyces avidinii) (P22629 whole entry, looked up): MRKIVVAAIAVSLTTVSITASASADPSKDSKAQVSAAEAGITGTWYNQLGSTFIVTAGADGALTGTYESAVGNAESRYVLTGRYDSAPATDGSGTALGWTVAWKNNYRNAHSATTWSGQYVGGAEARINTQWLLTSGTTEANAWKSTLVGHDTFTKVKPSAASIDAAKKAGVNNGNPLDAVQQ
A short description of experiment [7]: probe aInhba binding on compound microarray – biochemical, small-molecule microarray, 635/667 nm fluorescence, primary screen (AID 1148).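 Note: score merges 667nm spot fluorescence with signal-to-noise for antibody binding to printed compounds.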 Particulars: higher = more signal.
Experiment [8] addresses Torsin-1A (Homo sapiens) (UniProt O14656). Description: TOR1A wild-type binding on microarray – cell lysate, small-molecule microarray, lysate, 635/667 nm, primary screen (AID 1149). The conditions noted are these: COS7 hTOR1A-WT lysate, 635 nm fluorescence, higher = more signal.
Experiment [9] has the same target. Description: torsin A mutant lysate binding on microarrays – cell lysate, small-molecule microarray, COS7 lysate, 635/667 nm fluorescence, primary screen (AID 1150).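 Note: score pools 667 nm emission and signal to noise measuring lysate protein binding.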 Particulars: COS7 hTOR1A mutant lysate, 635 nm fluorescence, higher = more signal.
Experiment [10] deals with Sonic hedgehog protein (Shh). Kind of experiment: Sonic hedgehog microarray binding compounds – biochemical, small-molecule microarray, 635/667 nm fluorescence, primary screen (AID 1151).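 Note: Shh protein binding to compounds spotted on small-molecule microarray slides; score combines spot fluorescence intensity with signal-to-noise across triplicate slides.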 The conditions noted are these: 635 nm fluorescence, higher = more signal.
A short description of experiment [11]: optical density shifts of acrAB sulA E. coli – strain DRC41, OD650, 48 h, E. coli filamentation inducer project, primary screen (AID 1152).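 Note: E. coli MC1000 strain DRC41 lacking acrAB efflux pump and sulA.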 The conditions noted are these: higher = more signal, called active from +8 up or from −8 down.
Experiment [12] in a line: probe aLefty1 binding on compound microarray – biochemical, small-molecule microarray, 635/667 nm fluorescence, primary screen (AID 1153).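 Note: score merges spot fluorescence with signal-to-noise ratio from the scanned slide images.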 The conditions noted are these: higher = more signal.
Experiment [13] in a line: plasmodial surface anion channel blockers, osmotic lysis – cell-based, P. falciparum Indochina, OD700, 1 h, primary screen (AID 1154). The conditions noted are these: P. falciparum Indochina infected RBC osmotic lysis, higher = more signal, called active from +8 up or from −8 down.
Experiment [14] can be described thus: plasmodial surface anion channel blockers, osmotic lysis – cell-based, P. falciparum Indochina, OD700, 2 h, primary screen (AID 1155).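 Note: lysis reports solute entry through the parasite surface anion channel PSAC.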 The conditions noted are these: P. falciparum Indochina infected erythrocytes, higher = more signal, called active from +8 up or from −8 down.
Experiment [15] in a line: changes in parasitized red cell lysis, either direction – P. falciparum Indochina, OD700, 3 h, PSAC antagonist project, primary screen (AID 1156). Particulars: P. falciparum-infected erythrocytes, osmotic lysis, higher = more signal, called active from +8 up or from −8 down.
Experiment [16] is described as follows: plasmodial surface anion channel blockers, osmotic lysis – cell-based, P. falciparum Indochina, OD700, 18 h, primary screen (AID 1157). The conditions noted are these: P. falciparum Indochina infected erythrocytes, osmotic lysis OD700, 18 h; higher = more signal, called active from +8 up or from −8 down.
The nature of experiment [17]: S6 kinase pathway phospho-S6 level changes – cell-based, A549, cytoblot, luminescence, serum-stimulated, primary screen (AID 1158).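 Note: serum-stimulated A549 lung adenocarcinoma cells; signal is phosphorylated S6 detected by cytoblot immunostaining with HRP secondary.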 Particulars: 5 h, higher = more signal.
Experiment [18] deals with NADPH oxidase 2 (Homo sapiens) (UniProt P04839). Description: compounds shifting NOX2 Amplex Red fluorescence – cell-based, HEK293-NOX2, PMA-stimulated, NOX inhibitor project, primary screen (AID 1159). Note: test concentration not given here. Particulars: 45 min, higher = more signal, called active from +8 up or from −8 down.
Sequence of NADPH oxidase 2 (Homo sapiens) (P04839 whole entry, looked up): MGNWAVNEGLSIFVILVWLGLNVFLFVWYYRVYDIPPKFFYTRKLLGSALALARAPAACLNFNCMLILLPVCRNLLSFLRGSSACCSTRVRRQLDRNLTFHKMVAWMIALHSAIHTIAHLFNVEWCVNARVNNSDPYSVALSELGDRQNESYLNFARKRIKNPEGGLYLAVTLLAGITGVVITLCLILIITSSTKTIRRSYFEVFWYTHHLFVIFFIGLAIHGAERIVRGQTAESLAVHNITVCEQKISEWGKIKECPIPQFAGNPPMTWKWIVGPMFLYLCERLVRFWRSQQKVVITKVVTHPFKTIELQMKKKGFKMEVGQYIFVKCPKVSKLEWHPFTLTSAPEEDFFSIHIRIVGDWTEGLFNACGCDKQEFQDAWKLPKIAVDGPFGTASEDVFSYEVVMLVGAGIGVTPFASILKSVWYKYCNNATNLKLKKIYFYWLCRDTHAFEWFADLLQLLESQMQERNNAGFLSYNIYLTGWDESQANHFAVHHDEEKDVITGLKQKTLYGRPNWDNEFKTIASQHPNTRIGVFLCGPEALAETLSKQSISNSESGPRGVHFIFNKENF
Experiment [19] addresses NADPH oxidase 4 (Homo sapiens) (UniProt Q9NPH5). Kind of experiment: compounds shifting NOX4 Amplex Red fluorescence – cell-based, HEK293-NOX4, tetracycline-induced, NOX inhibitor project, primary screen (AID 1160). The conditions noted are these: HEK293-NOX4, Amplex Red H2O2 fluorescence, 45 min; higher = more signal, called active from +8 up or from −8 down.
In experiment [20] the target is NADPH oxidase 5 (Homo sapiens) (UniProt Q96PH1). Kind of experiment: compounds shifting NOX5 Amplex Red fluorescence – cell-based, HEK293-NOX5, NOX inhibitor project, primary screen (AID 1161). Particulars: HEK293-NOX5, ionomycin, 45 min, higher = more signal.
Sequence of NADPH oxidase 5 (Homo sapiens) (Q96PH1 whole entry, looked up): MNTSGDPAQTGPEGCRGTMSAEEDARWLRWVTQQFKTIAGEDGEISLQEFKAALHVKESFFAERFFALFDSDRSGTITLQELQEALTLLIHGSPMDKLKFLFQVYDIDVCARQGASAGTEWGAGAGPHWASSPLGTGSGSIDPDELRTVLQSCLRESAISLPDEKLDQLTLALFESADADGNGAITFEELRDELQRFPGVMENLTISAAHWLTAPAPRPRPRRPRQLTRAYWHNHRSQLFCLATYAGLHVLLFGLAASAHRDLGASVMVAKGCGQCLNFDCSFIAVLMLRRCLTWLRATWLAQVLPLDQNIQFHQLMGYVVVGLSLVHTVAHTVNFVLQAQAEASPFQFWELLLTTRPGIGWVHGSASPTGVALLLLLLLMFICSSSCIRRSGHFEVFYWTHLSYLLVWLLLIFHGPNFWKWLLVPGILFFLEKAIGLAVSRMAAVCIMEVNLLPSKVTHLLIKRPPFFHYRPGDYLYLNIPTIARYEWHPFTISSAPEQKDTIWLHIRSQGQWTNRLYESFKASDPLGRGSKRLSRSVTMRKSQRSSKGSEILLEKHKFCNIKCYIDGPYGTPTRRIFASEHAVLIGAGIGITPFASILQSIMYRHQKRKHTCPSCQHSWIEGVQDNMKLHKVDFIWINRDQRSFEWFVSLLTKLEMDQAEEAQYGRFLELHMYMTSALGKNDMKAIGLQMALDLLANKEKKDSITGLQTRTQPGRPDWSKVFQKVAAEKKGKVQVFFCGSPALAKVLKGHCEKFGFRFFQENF

Each structure is given as a SMILES string. Calls of active or inactive are those of the source. Unless noted, the rule behind the calls is not given here.

Sequence of NADPH oxidase 4 (Homo sapiens) (Q9NPH5 whole entry, looked up): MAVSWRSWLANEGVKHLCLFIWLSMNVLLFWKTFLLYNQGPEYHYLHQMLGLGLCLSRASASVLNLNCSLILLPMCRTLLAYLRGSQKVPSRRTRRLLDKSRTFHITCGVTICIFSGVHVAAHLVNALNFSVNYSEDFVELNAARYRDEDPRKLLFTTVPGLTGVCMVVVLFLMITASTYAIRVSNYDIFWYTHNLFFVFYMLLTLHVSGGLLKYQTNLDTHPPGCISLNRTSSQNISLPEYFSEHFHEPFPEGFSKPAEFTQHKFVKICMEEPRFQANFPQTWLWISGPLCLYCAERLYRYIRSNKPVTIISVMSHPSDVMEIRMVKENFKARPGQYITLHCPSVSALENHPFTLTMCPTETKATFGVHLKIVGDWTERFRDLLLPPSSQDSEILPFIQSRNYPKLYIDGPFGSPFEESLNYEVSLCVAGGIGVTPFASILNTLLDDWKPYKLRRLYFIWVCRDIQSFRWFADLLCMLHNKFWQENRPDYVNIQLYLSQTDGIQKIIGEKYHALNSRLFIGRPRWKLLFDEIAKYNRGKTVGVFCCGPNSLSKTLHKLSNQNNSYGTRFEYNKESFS
Sequence of Torsin-1A (Homo sapiens) (O14656 whole entry, looked up): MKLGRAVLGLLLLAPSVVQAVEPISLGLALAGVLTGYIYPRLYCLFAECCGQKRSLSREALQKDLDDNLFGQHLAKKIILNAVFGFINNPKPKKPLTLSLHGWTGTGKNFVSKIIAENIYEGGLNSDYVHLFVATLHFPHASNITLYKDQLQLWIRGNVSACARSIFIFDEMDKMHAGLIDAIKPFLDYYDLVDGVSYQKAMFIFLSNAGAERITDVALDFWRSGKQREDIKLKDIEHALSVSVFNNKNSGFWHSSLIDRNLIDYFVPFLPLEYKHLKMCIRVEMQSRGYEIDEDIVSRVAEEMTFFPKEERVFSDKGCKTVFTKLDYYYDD

With `CCN1C(=O)[C@H]2[C@H]3[C@H](O)[C@H](O)CC(=NOCC(C)C)[C@H]3CC[C@H]2C1=O`, the composite z-score in experiment [1] was -0.0772; in experiment [6], 0.342; in experiment [7] it was -0.0774; in the experiment with Torsin-1A (Homo sapiens) [8], -0.284; in the experiment with Torsin-1A (Homo sapiens) [9] it was 0.303; in experiment [10], 0.599. This compound displayed a composite z-score in [12] of -0.0658. Besides, the z-score in experiment [2] is 0.306 (inactive); in experiment [3] it was 0.138 (inactive); in [4] it was -0.202 (inactive); in experiment [5] it was 0.13 (inactive); in experiment [11], 0.552 (inactive); in [13], -0.135 (inactive). Further, the z-score in experiment [14] was -0.0288 (inactive); in [15], -0.369 (inactive); in experiment [16] it was -0.433 (inactive); in [17], -0.812; in experiment [18], -5.92 (inactive); in [19], 0.358 (inactive). Moreover, in [20], the z-score was -0.231.

`CON=C1c2cc(OC)ccc2O[C@H](c2cccc(OC)c2)[C@H]1O`: the composite z-score in [1] is -0.038; in experiment [6], 0.431; in experiment [7] it was -0.016; with Torsin-1A (Homo sapiens) [8], 0.195; in the experiment with Torsin-1A (Homo sapiens) [9] it was 0.517; in experiment [10], 0.755. In experiment [12], this compound gave a composite z-score of -0.0061. The z-score in experiment [2] is -3.45 (inactive); in [3], -0.243 (inactive); in experiment [4], -0.0731 (inactive); in experiment [5] it was -0.206 (inactive); in experiment [11] it was 0.788 (inactive); in experiment [13] it was 3.04 (inactive). For the same compound, the z-score is 0.72 (inactive) in experiment [14]; -0.241 (inactive) in experiment [15]; 0.245 (inactive) in experiment [16]; 0.686 in experiment [17]; -0.837 (inactive) in experiment [18]; -0.406 (inactive) in experiment [19]. Further, the z-score in [20] was -0.175.

In the case of `COC(=O)C(C(=O)OC)C1CCCC(=O)C1` (stereo not given), the composite z-score in experiment [1] is -0.155; in [6] it was 0.402; in experiment [7], -0.274; in the experiment with Torsin-1A (Homo sapiens) [8], 0.622; in the experiment with Torsin-1A (Homo sapiens) [9] it was 1.42; in [10] it was 0.769. In experiment [12], this compound showed a composite z-score of -0.284. For the same compound, the z-score in [2] is -0.509 (inactive); in experiment [3], -0.619 (inactive); in [4], -0.886 (inactive); in experiment [5], -0.0388 (inactive); in experiment [11], -1.06 (inactive); in [13], 0.69 (inactive). Further, the z-score is -0.176 (inactive) in experiment [14]; 0.426 (inactive) in [15]; -0.29 (inactive) in experiment [16]; 0.649 in [17]; -1.18 (inactive) in experiment [18]; -1.61 (inactive) in experiment [19]. The z-score in experiment [20] came to 0.921.

On to `CC(=O)OC[C@H]1O[C@H](C#CCCc2ccccc2)C=C[C@@H]1OC(C)=O`, for which the composite z-score in [1] is -0.0248; in experiment [6], -0.0683; in experiment [7], -0.0719; with Torsin-1A (Homo sapiens) [8], 0.27; in the experiment with Torsin-1A (Homo sapiens) [9] it was 0.553; in experiment [10], 1.52. In experiment [12], this compound gave a composite z-score of 0.233. The z-score is -1.42 (inactive) in [2]; 1.34 (inactive) in [3]; -0.339 (inactive) in [4]; 0.859 (inactive) in experiment [5]; -0.2 (inactive) in experiment [11]; 1.43 (inactive) in experiment [13]. Moreover, the z-score was 0.317 (inactive) in experiment [14]; 0.182 (inactive) in experiment [15]; 0.148 (inactive) in experiment [16]; -0.427 in experiment [17]; -1.58 (inactive) in [18]; 1.39 (inactive) in [19]. In [20], the z-score came out at 1.07.

Regarding `C[C@@H](c1ccccc1)N1C(=O)[C@H]2[C@H]3[C@H](O)[C@H](O)CC(=NOC[C@@H](O)COCc4ccco4)[C@H]3CC[C@H]2C1=O`, the composite z-score was -0.0017 in experiment [1]; -0.304 in [6]; -0.253 in experiment [7]; 3.17 in the experiment with Torsin-1A (Homo sapiens) [8]; 2.95 with Torsin-1A (Homo sapiens) [9]; 1.65 in [10]. This compound showed a composite z-score in experiment [12] of -0.201. In addition, the z-score was 0.523 (inactive) in [2]; 1 (inactive) in experiment [3]; 1.5 (inactive) in experiment [4]; 0.81 (inactive) in experiment [5]; -0.309 (inactive) in experiment [11]; 2.04 (inactive) in [13]. Moreover, the z-score is -0.0645 (inactive) in experiment [14]; 0.33 (inactive) in [15]; 0.332 (inactive) in [16]; -0.632 in [17]; -1.37 (inactive) in [18]; 0.529 (inactive) in experiment [19]. For the same compound, the z-score in [20] turned out to be 0.122.

The values above are taken from PubChem BioAssay.
